This passage reports outcome and AC50 results from PubChem BioAssay AID2284424 (EPA ToxCast).

By AC50 is commonly meant the concentration at which the activity in the assay is half-maximal.

Calls of active or inactive are those of the source. Rule for the calls: active = hit-call score of the fitted dose curve at least 0.9, where 1 is the maximum; inactive = score below 0.9.

The test system of this experiment is SRY-box transcription factor 2 (SOX2) Protein Expression, SOX2 (gene 6657). Briefly: CCTE_Deisenroth_DEVTOX-GLR_Ecto_SOX2: CCTE's DevTox GLR-Ecto Assay Evaluation of SRY-box transcription factor 2 (SOX2) Protein Expression, Deisenroth Lab. The procedure: CCTE_Deisenroth_DEVTOX-GLR_Ecto assay is a cell-based, multiplex-readout assay that uses RUES2-GLR, a human pluripotent cell line, with measurements taken at 48 hours after chemical dosing in a 384-well microplateCCTE_Deisenroth_DEVTOX-GLR_Ecto_SOX2 is 1 of 4 assay components calculated from the CCTE_Deisenroth_DEVTOX-GLR_Ecto assay and it measures an the percentage of cells in an ectoderm state. Using a type of inducible fluorescent protein reporter, gain-of-signal activity can be used to understand changes in gene expression with fluorescent microscopy. The percentage of SOX2+ cells are determined by calculating the number of SOX2+ cells divided by the cell count. To generalize the intended target to other relatable targets, this assay component is annotated to the transcription factor intended target family, where the subfamily is SRY-related HMG-box.Data from the assay component CCTE_Deisenroth_DEVTOX-GLR_Ecto_SOX2 was analyzed as 1 assay endpoint. The endpoint is the percent change in SOX2+ cell population relative to the 0.2% DMSO control in the CCTE_Deisenroth_DEVTOX-GLR_Ecto assay. Furthermore, this assay endpoint can be referred to as a primary readout, because this assay has produced multiple assay endpoints where this one serves as a measure of ectoderm differentiation.
All assay protocols are aligned to the DevTox GLR-Endo assay workflow. Cells are seeded into 384-well microplates for 24 hours prior to initiating differentiation in defined media for a total duration of 48 hours. A total of two chemical exposures are administered in 24-hour intervals during the 48-hour differentiation period. At the assay termination point, cells are fixed and stained with a fluorescent dye demarcating the nucleus. High-content imaging is used to acquire brightfield and fluorescent channel images across 5 fields per well. Cell identification and mean biomarker fluorescence intensities are calculated with image analysis software to determine the total cell counts for viability assessment and the biomarker expression frequency for each lineage-dependent assay. A typical experimental design tests a 10-point concentration series (1 nM - 200 uM) for 28 compounds in single technical replicate. Assay plate controls include non-differentiated pluripotent cells (baseline control), lineage-specific differentiated cells (differentiation control), and DMSO solvent exposed differentiated cells (solvent control). Experiments typically comprise a minimum of four experimental replicates (n=4).
Consider `CC(=O)Nc1ccc(O)cc1`, for which the molecule was classed as inactive.
As for `CCN(CC)CCNC(=O)c1c(C)[nH]c(/C=C2\C(=O)Nc3ccc(F)cc32)c1C`, the molecule was called inactive.
The same measure, in the same setting: the value for `CC(C)(c1ccc(O)cc1)c1ccc(O)cc1` was “inactive”.
Still for that read-out and setting: the value for `CCCC(CCC)C(=O)O` was “inactive”.
For the molecule `Nc1cccc2c1C(=O)N(C1CCC(=O)NC1=O)C2=O` (stereo unspecified), the molecule was classed as inactive.
Same read-out and setting: the value for `CC/C(=C(/CC)c1ccc(O)cc1)c1ccc(O)cc1` was “inactive”.
The same measure, in the same setting: the value for `O=C1NS(=O)(=O)c2ccccc21` was “inactive”.
Regarding `CN(Cc1cnc2nc(N)nc(N)c2n1)c1ccc(C(=O)N[C@@H](CCC(=O)O)C(=O)O)cc1`, the concentration at half-maximal activity (AC50) was 0.106 µM (active).
As for `CC1(C)S[C@@H]2[C@H](NC(=O)Cc3ccccc3)C(=O)N2[C@H]1C(=O)O`, the molecule was classed as inactive.
Same read-out and setting: the value for `O=C1NC(=O)C(c2ccccc2)(c2ccccc2)N1` was “inactive”.
Same read-out and setting: the value for `O=C1CCC(N2C(=O)c3ccccc3C2=O)C(=O)N1` (stereo unspecified) was “inactive”; that for `Nc1nc2ncc(CNc3ccc(C(=O)N[C@@H](CCC(=O)O)C(=O)O)cc3)nc2c(=O)[nH]1` was “inactive”.
Turning to `CS(=O)(=O)OCCCCOS(C)(=O)=O`, the concentration at half-maximal activity (AC50) is 21 µM (active).
Take `CC1=C(/C=C/C(C)=C/C=C/C(C)=C/C(=O)O)C(C)(C)CCC1`: the AC50 was 0.471 µM (active).
On the same count and under the same terms, the value for `CC1=C(/C=C/C(C)=C/C=C/C(C)=C\C(=O)O)C(C)(C)CCC1` was 5.86 µM (active).
As to `O=c1[nH]cc(F)c(=O)[nH]1`, the AC50 was 9.11 µM (active).
